MITF TRPM1 inh: MITF TRPM1 promoter inhibition in SK-MEL-5 cells; SK-MEL-5 TRPM1 promoter luciferase, 24 h; inhibition, % at 12.5 µM; 0.83% of 330,000 active; AID 488899;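 active = mean inhibition across replicates of 60% or more, whatever share of single replicates reaches that level; inconclusive = some that reach 60%, reason not given; inactive = mean inhibition across replicates below 60%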
LGR2 inh: blocks bursicon-induced cAMP signaling via Drosophila LGR2; AID 720647; 0.35% of 380,000 active; inhibition, % at 9.99 µM; HEK293 LGR2, CRE-luciferase, bursicon-stimulated, 4 h;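 active = drop in luminescence signal, shown as inhibition above about 50% in the replicate tests, limit read from the data, passing the limit was not always enough; inconclusive = probably only some replicates passing the limit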;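 note: agonist challenge used bursicon conditioned medium at about half maximal strength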
PAX8 inh HTS: inhibitors of PAX8 transcriptional activity in RMG-I cells. RMG-I TPO-luciferase reporter, SteadyGlo, 24 h. inhibition, % at 12.6 µM. 1.2% of 360,000 active;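 active = mean replicate inhibition at least 60% with every replicate also reaching 60%; inconclusive = only one of the two criteria is met; inactive = mean below 60% and not all replicates reaching 60%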;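 note: luciferase light reporting Pax8 driven TPO promoter activity; plate controls were median of neutral control wells for no effect and mitoxantrone controls for full effect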
EWS-Fli block: EWS/Fli transcriptional activity inhibition. A673 NR0B1-luciferase reporter, viability-normalised. inhibition, % at 12.6 µM. 0.67% of 350,000 active. AID 651661;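 active = mean inhibition of at least 50% after viability correction, with every replicate also passing that limit; inconclusive = mean reaches 50% but only one of two replicates passes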;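 note: firefly luciferase signal divided by Alamar Blue viability fluorescence both relative to DMSO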
PGC1a acetyl inh: lowers PGC1a acetylation signal in U2OS cells. AlphaScreen anti-acetyl-lysine; with virally co-expressed GCN5 acetyltransferase. inhibition, % at 15.6 µM. 0.17% of 350,000 active. AID 651687;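 active = every replicate shows inhibition of at least 40%; inconclusive = mean inhibition at least 40% but some replicate below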;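 note: 0% = neutral control wells and 100% = positive control wells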
LMP1 NFkB inh: Epstein-Barr LMP1 NF-kappaB reporter inhibition; LMP1-induced NF-kappaB luciferase reporter cells, luminescence; inhibition, % at 12.5 µM; 0.69% of 350,000 active; in the data active = inhibition above about 41%; inconclusive = no clear call, values can overlap the other calls;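 note: 0% = neutral control wells and 100% = reference inhibitor control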
Starred values were filed as active, the others as inactive; ? = inconclusive; / = not tested or not shown; ! = not confirmed by another sample. Shown are actives, neighbours in structure and some others; about 2.2% of the full set was active somewhere.

SMILES | MITF TRPM1 inh | LGR2 inh | PAX8 inh HTS | EWS-Fli block | PGC1a acetyl inh | LMP1 NFkB inh
CO[C@H]1CN(C)C(=O)c2ccc(NC(=O)Nc3cccc(Cl)c3)cc2OC[C@H](C)NC[C@H]1C | / | 0 | 13 | 12 | 26 | /
CCCN(C)C[C@H]1OCCCC[C@@H](C)Oc2ccc(NS(=O)(=O)c3ccc(OC)cc3)cc2C(=O)N([C@@H](C)CO)C[C@H]1C | / | 4 | 1 | 0 | -17 | /
CN(C[C@@H]1N[C@H](CO)[C@H]1c1ccc(C2=CCCC2)cc1)C(=O)c1ccncc1 | / | -17 | -31 | 13 | -8 | /
COc1ccc(NC(=O)N[C@@H]2C=C[C@@H](CC(=O)NC3CCCCC3)O[C@@H]2CO)cc1 | / | -3 | 15 | 2 | -6 | /
COc1ccc(C2=Nn3c(nnc3-c3ccccc3F)SC2)cc1OC1CCCC1 | -2 | -86 | 32 | -66 | -4 | 55*
O=C1N(Cc2ccccc2)Cc2ccccc2[C@@H]2OC(c3ccc(OCCCO)cc3)=N[C@]12Cc1ccccc1 | / | / | 64* | 10 | -52 | /
O=S(=O)(c1cccc(F)c1)N1CC[C@@H]2[C@H](CO)Nc3ccc(C#Cc4cccc(F)c4)cc3[C@@H]21 | / | 12 | 0 | 2 | -11 | /
O=C(NCC(F)(F)F)[C@@H]1[C@@H](CO)[C@@H]2Cn3c(ccc(-c4cccnc4)c3=O)[C@H]1N2Cc1ccccc1 | / | 3 | / | -1 | / | /
c1ccc(-c2nc3nonc3nc2-c2ccccc2)cc1 | 62* | / | 50 | / | -9 | 7
CCOc1ccc(NC2=CC(=O)CCC2)cc1 | -9 | -9 | 11 | -10 | 8 | -1
Cc1sc(NC(=O)CCCC(=O)O)c(C(N)=O)c1-c1ccccc1 | 41 | 27 | -10 | 54* | / | 11
C[C@@]12C(=O)OC(=O)[C@]1(C)C1CCC2O1 | 80* | 18 | 112* | 0 | 47* | 36
O=C(Nc1ccc(F)cc1)c1nc(S(=O)(=O)Cc2ccccc2)ncc1Cl | 62* | -4 | 104* | 56* | / | -2
CN=c1scc(-c2ccc(F)cc2)n1/N=C/c1ccc(O)c(O)c1 | 68* | 75* | 66* | 50 | -3 | 9
C[C@@H]1CCCCO[C@@H](CN(C)S(=O)(=O)c2ccc(F)cc2)[C@@H](C)CN([C@@H](C)CO)C(=O)c2cc(NC(=O)Nc3ccc(C(F)(F)F)cc3)ccc2O1 | / | 6 | 36 | -14 | 7 | /
C[C@H]1CN([C@@H](C)CO)C(=O)c2cccc(NC(=O)C3CCCCC3)c2O[C@H]1CN(C)Cc1ccncc1 | / | -19 | -2 | 2 | 0 | /
O=C1CCC[C@@H]2c3[nH]c4ccccc4c3CCN12 | / | / | 6 | 6 | -3 | /
CC1(C)CC1C(=O)Nc1ccc([N+](=O)[O-])cc1Br (centres undefined) | -19 | -5 | / | / | -3 | -4
C[C@H](CO)N1C[C@H](C)[C@H](CN(C)CC2CCOCC2)Oc2cc(C3=CCCC3)ccc2S1(=O)=O | / | 8 | -12 | 3 | -10 | /
Cc1[nH]n(-c2ccc(Br)cc2)c(=O)c1/C=N/NC(=O)c1ccccc1 | 24 | -6 | 11 | -37 | / | 47*
Oc1c(CN2CCCCC2)cc(COCc2ccccc2)c2cccnc12 | 88* | / | 64* | / | 8 | 79*
COC(=O)[C@@H]1Cc2c([nH]c3ccccc23)C(C)(C)N1C(=O)CCl | 28 | 19 | 112* | 58* | 19 | -1
CCOc1cccc(C=NNC(=O)C(=O)Nc2cccc(C(F)(F)F)c2)c1O | / | 28 | 70* | 14 | / | /
COc1ccc(NC(=O)Nc2cccc3c2O[C@@H](CN(C)C(=O)Nc2ccc(C(F)(F)F)cc2)[C@@H](C)CN([C@H](C)CO)C3=O)cc1 | / | 0 | -5 | -5 | 4 | /
C[C@H](CO)N1C[C@H](C)[C@@H](CN(C)Cc2ccc(-c3ccccc3)cc2)Oc2ccc(NC(=O)C3CC3)cc2CC1=O | / | 11 | 104* | -4 | 2 | /
SMILES | MITF TRPM1 inh | LGR2 inh | PAX8 inh HTS | EWS-Fli block | PGC1a acetyl inh | LMP1 NFkB inh
COC(=O)C1C(=O)C=C(Nc2ccc(F)cc2)CC1c1ccc(OC)cc1 (centres undefined) | -17 | -32 | -56 | / | / | -10
C/C=C/c1ccc2c(c1)O[C@H](CN(C)Cc1cccnc1)[C@@H](C)CN([C@H](C)CO)S2(=O)=O | / | 8 | / | 8 | 0 | /
Cc1ccc(S(=O)(=O)N(C)C[C@@H]2OCc3ccccc3-c3c(n(C)c4ccccc34)C(=O)N([C@H](C)CO)C[C@@H]2C)cc1 | / | 32 | 71*! | 8 | 1 | -1
O=C(Nc1cc2ccccc2oc1=O)c1ccccc1 | 63* | 89* | 36 | 74* | -30 | 55*
Nc1nc(N)c2cc([N+](=O)[O-])ccc2n1 | 14 | -10 | 19 | 4 | 3 | -3
Oc1c(Cl)cc(CN2CCCCC2)c2cccnc12 | 64* | / | / | / | 2 | 63*
C[C@@H]1CCCCO[C@H](CN(C)Cc2ccc(Cl)c(Cl)c2)[C@@H](C)CN([C@@H](C)CO)C(=O)c2cc(NS(=O)(=O)c3ccccc3)ccc2O1 | / | / | 103* | 19 | -8 | /
Cn1nnnc1Sc1ncnc2scc(-c3ccc4c(c3)OCO4)c12 | 29 | ? | 101* | 7 | -22 | 10
OC[C@H]1[C@@H](c2ccc(-c3ccc(F)cc3)cc2)[C@H]2CN(CCC(F)(F)F)CCCCN21 | / | -13 | -5 | / | -8 | /
Cc1noc(C)c1S(=O)(=O)N(C)C[C@H]1Oc2c(NC(=O)c3nc4ccccc4s3)cccc2C(=O)N([C@H](C)CO)C[C@H]1C | / | 7 | / | / | / | /
Fc1cccc(F)c1/C=C/c1ccc2ccccc2n1 | 8 | 67* | -44 | / | 2 | 5
COc1ccc(-c2nc(CC(=O)Nc3cccc(S(=O)(=O)NC4=NCCC4)c3)cs2)cc1 | 14 | 8 | 74* | -9 | / | 9
Cc1ccccc1NC1=C/C(=N\S(=O)(=O)c2ccc(C(=O)O)cc2)c2ccccc2C1=O | 22 | -5 | 4 | -21 | / | -13
C[C@H]1CN([C@@H](C)CO)C(=O)c2cccc(NC(=O)NC3CCCCC3)c2O[C@@H]1CN(C)S(=O)(=O)c1ccc(Cl)cc1 | / | -20 | -1 | 14 | 5 | /
Cc1cc(C)c(S(=O)(=O)/N=C2/C=C(Sc3ncn[nH]3)C(=O)c3ccccc32)cc1C | 89* | 6 | 102* | / | / | -2
C[C@@H]1CCCCO[C@H](CN(C)S(=O)(=O)c2ccccc2)[C@H](C)CN([C@H](C)CO)C(=O)c2cc(NS(C)(=O)=O)ccc2O1 | / | -1 | 5 | -2 | -2 | /

Source: PubChem BioAssay
